Among all 310,000 compounds or so, about 2,600 (0.84%) were called active.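 How the source made its calls: active means fluorescence ratio B-score at or below minus 3 SD of library scores, with starting-brightness B-score within 2 SD (cut at about -4.2 in these data); inactive means the rest.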 The list comes from a sample in which actives are over-represented; it also holds similar structures and randomly drawn compounds.

For the assay, the target named is Inward rectifier potassium channel 2 (Mus musculus) (UniProt P35561). As to the kind of experiment: blocks the mouse Kir2.1 inward-rectifier potassium channel (AID 1672).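 Further: channel flux triggered by added potassium and thallium sulfate stimulus; B-score of peak minus minimum fluorescence over baseline after thallium stimulus; more negative B-score means stronger Kir2.1 block with less thallium influx.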 Conditions: HEK293-Kir2.1, FluxOR thallium flux fluorescence; at 10 µM; hits give low values.
Sequence of Inward rectifier potassium channel 2 (Mus musculus) (P35561 whole entry, looked up): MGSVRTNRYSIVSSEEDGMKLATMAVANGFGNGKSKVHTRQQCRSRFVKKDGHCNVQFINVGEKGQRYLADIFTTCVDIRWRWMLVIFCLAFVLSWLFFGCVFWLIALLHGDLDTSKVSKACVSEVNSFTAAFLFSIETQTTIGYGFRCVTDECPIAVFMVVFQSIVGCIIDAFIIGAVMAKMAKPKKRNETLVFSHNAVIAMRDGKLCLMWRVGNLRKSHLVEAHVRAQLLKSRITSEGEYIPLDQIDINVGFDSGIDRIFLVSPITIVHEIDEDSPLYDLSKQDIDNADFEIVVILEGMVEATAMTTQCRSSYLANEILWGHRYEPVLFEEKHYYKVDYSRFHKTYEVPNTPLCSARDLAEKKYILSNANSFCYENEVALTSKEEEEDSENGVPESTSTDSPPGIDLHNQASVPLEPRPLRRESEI
For the compound `O=C(c1cc(-c2ccco2)nc2ccccc12)N(Cc1nnc(-c2ccc(Cl)cc2)o1)C1CC1`, the B-score is -1.19 (inactive).

For the compound `Cc1cc2oc(=O)cc(CN3CCN(Cc4ccccc4)CC3)c2cc1C`, the B-score was -2.25 (inactive).

`Clc1ccc(-c2cc(C3CCNCC3)[nH]n2)c(Cl)c1`: the B-score was -12.6 (active).

In the case of `COCOc1cc(O)c(C(=O)/C=C/c2ccc(OCOC)c(OCOC)c2)c(OCOC)c1`, the B-score is 1.19 (inactive).

As to `COc1ccc(NC(=O)CN(C)C(=O)c2ccc(NC3CC3)c([N+](=O)[O-])c2)cc1`, the B-score was 0.91 (inactive).

Consider `Cn1ccsc1=NC(=O)c1cc(S(=O)(=O)N2CCOCC2)ccc1Cl`, for which the B-score was -1.21 (inactive).

Regarding `CCCCn1c(N)c(N(CCOC)C(=O)c2cccc(S(=O)(=O)N(C)c3ccccc3)c2)c(=O)[nH]c1=O`, the B-score was -1.94 (inactive).

Consider `Cc1ccc(-c2nn(-c3ccc(F)cc3)cc2C(=O)NCC(c2cccs2)N2CCOCC2)cc1` (stereo not drawn), for which the B-score was 1.38 (inactive).

For the compound `CC1CC(C)(C)NC(=S)N1CCC(=O)N1CCN(Cc2ccccc2)CC1` (stereo not drawn), the B-score is -0.96 (inactive).

Turning to `C=CCNC(=O)C1CC2c3ccccc3C1c1ccccc12` (stereo not drawn), the B-score was -2.23 (inactive).

As to `Cc1ccc2nc(N3CCN(C(=O)c4ccco4)CC3)sc2c1`, the B-score is -0.26 (inactive).

For the compound `COc1ccc(N2CCC(CNC(=S)Nc3c(C)cccc3C)C2)cc1` (stereo not drawn), the B-score is -6.34 (active).

As for `CC1CCN(c2ccc(-c3ccc(NC(=O)c4ccco4)cc3)nn2)CC1`, the B-score is 2.11 (inactive).

Regarding `Cc1c(C)n2c(SCC(=O)NC3CCCC3)nnc2[nH]c1=O`, the B-score was 0.79 (inactive).

As to `O=C(COC(=O)Cc1c[nH]c2ccccc12)NCCc1ccccc1`, the B-score was -1.86 (inactive).

`CCN(CC(=O)Nc1cc(Cl)ccc1C)C(=O)CSCc1ccc(C)cc1`: the B-score was -4.45 (active).

Regarding `COc1cccc(CC2(CO)CCCN(Cc3ccc(OC(F)F)cc3)C2)c1` (stereo not drawn), the B-score is -1.05 (inactive).

With `O=[N+]([O-])c1ncc(Br)cc1Nc1ccccc1`, the B-score was 0.16 (inactive).

Regarding `CC1CN(C(=O)CCC(=O)NC2CCN(Cc3ccccc3)CC2)c2ccccc2O1` (stereo not drawn), the B-score is 2.27 (inactive).

Consider `CC(C)COc1ccc(C(=O)OCC(=O)NCCC2=CCCCC2)cc1`, for which the B-score was -0.32 (inactive).

Consider `O=C(N/N=C/c1cc(Br)c(O)c([N+](=O)[O-])c1)C(O)(c1ccccc1)c1ccccc1`, for which the B-score is 1.06 (inactive).

With `CC(OC(=O)C1CC(=O)N(Cc2ccccc2)C1)C(=O)Nc1ccccc1[N+](=O)[O-]` (stereo not drawn), the B-score is -1.36 (inactive).

For `COc1ccc(Nc2ncnc3sc(C)cc23)cc1`, the B-score was -6.13 (active).

Consider `Cc1ccc(C)c(CN2CCC(CNC(=O)Nc3ccc(C)c(F)c3)CC2)c1`, for which the B-score was -0.54 (inactive).

For `Cc1cccc(CN2CCC(CNC(=O)Nc3ccc(F)c(Cl)c3)CC2)c1`, the B-score was -4.23 (active).

As for `COc1ccc(C(=O)c2c3ccc([N+](=O)[O-])cc3[n+]([O-])n2CCCN)cc1`, the B-score is 0.68 (inactive).

On to `CC(C)(C)S(=O)(=O)c1ccccc1-c1noc(-c2ccccc2)c1C(N)=O`, for which the B-score is -0.65 (inactive).

As for `COc1ccc(C(O)(C2CCCCC2)C(CN2CCCC2)c2ccccc2)cc1` (stereo not drawn), the B-score was -6.33 (active).

These data come from PubChem BioAssay AID1672 (Johns Hopkins Ion Channel Center, 2009).
